# Unmarked numbers belong to inactive results. This is one part of the list. Activity calls are given as the source filed them.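 How the source made its calls, unless noted: active means mean inhibition across triplicate wells above the cutoff set by the earlier primary insulin-degrading enzyme screen (cut at about 16% in these data); inactive means the rest.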
# How the values were obtained:
# [1] = biological target: Insulin-degrading enzyme (Homo sapiens) (UniProt P14735); experiment: human IDE inhibitors in live cells, confirmation, fluorescence polarization, HEK cells, FAbetaB substrate (AID 435028); details: FAbetaB cleavage, at 5.59 µM, stronger effect = higher value;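 further: 0% = DMSO wells and 100% = 60 µM reference IDE inhibitor Ii1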
# Sequence of Insulin-degrading enzyme (Homo sapiens) (P14735 whole entry, looked up): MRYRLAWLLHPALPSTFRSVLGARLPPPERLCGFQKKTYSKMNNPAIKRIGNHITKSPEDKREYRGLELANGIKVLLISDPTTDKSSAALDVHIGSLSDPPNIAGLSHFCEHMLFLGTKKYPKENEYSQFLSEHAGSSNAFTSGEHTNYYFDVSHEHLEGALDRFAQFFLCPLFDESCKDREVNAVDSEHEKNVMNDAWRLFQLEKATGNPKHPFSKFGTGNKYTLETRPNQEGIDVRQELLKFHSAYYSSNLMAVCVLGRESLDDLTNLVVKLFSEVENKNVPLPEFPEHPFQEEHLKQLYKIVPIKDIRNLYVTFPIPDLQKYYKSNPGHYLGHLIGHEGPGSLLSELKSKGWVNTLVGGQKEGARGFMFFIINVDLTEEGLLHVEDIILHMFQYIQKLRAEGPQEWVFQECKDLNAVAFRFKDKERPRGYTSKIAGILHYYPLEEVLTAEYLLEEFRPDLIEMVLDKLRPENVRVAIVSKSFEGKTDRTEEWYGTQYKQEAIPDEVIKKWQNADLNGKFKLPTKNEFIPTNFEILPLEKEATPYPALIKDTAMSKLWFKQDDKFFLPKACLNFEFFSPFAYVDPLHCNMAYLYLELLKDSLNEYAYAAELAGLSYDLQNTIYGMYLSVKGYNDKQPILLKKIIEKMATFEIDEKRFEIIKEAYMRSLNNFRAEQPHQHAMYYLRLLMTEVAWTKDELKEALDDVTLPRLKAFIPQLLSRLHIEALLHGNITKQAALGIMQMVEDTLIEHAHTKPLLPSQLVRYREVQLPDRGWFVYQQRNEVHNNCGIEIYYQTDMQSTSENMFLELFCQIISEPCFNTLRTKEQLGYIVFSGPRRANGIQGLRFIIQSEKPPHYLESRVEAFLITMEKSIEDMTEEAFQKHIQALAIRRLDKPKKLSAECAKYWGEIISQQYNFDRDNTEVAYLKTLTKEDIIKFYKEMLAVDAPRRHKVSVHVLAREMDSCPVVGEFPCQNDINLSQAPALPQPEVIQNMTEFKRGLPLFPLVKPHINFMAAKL
# [2] = cytotoxicity in HEK cells, cytotoxicity control for IDE inhibitor project, cell-based, luminescence (AID 449730; in the data active means inhibition above about 22%;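 further: 0% = vehicle wells and 100% = reference cytotoxic drug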); details: HEK293 cytotoxicity, ATP luminescence; at 5.59 µM; stronger effect = higher value
# [3] = biological target: Oxytocin receptor (Homo sapiens) (UniProt P30559); experiment: human OXTR agonists, confirmation, fluorescence, CHO-OTR cells, triplicate (AID 434963;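 active means mean activation above about 20% derived from the earlier single-dose screen, limit read from the data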;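 further: peak over minimum fluorescence ratio per well during a 100 second FLIPR read; 0% = DMSO alone and 100% = oxytocin high control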); details: Fluo-8 calcium fluorescence, agonist, at 3 µM, stronger effect = higher value
# [4] = biological target: Vasopressin V1a receptor (Homo sapiens) (UniProt P37288); experiment: V1a receptor agonists, calcium signal, counter-screen for OXTR agonist project, triplicate, fluorescence, CHO-V1R cells (AID 434991;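 active means mean activation over triplicate exceeds the hit threshold set in the earlier primary screen, cut at about 20% in these data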;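 further: peak over basal fluorescence ratio within a 100 second read; 0% = DMSO alone and 100% = 3 nM vasopressin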); details: Fluo-8 calcium fluorescence, at 3 µM, stronger effect = higher value
# [5] = growth loss of phage-infected RecBCD+ E. coli, confirmation, RecBCD inhibitor project, absorbance, E. coli V66, T4 gene 2 phage (AID 651982;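 active means mean inhibition over triplicates exceeding the hit threshold derived in the original primary screen, cut at about 11% in these data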); details: E. coli V66 + T4 2- phage, growth OD; at 11.9 µM; stronger effect = higher value
# [6] = E. coli viability inhibition, counter-screen for RecBCD inhibitor project, absorbance, high throughput (AID 651983; in the data active means inhibition above about 20%;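 further: E. coli strain V66 grown with compound alone and no phage infection; 0% = bacteria with DMSO vehicle only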); details: absorbance (OD) growth, at 11.9 µM, stronger effect = higher value
# [7] = growth loss of phage-infected AddAB-carrying E. coli, confirmation, counter-screen for RecBCD inhibitor project, absorbance, E. coli V3065, T4 phage (AID 651984;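 active means mean inhibition above the solvent-only control wells' mean plus 3 SD, cut at about 22% in these data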;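 further: higher means less bacterial growth from phage killing when AddAB is blocked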); details: E. coli expressing H. pylori AddAB + T4 phage, OD growth; at 11.9 µM; stronger effect = higher value; gene 2 mutant T4, recBCD-deleted host
# [8] = biological target: Platelet-activating factor acetylhydrolase IB subunit alpha1 (Homo sapiens) (UniProt Q15102); experiment: PAFAH1B3 enzyme inhibitors, confirmation, biochemical, fluorescence polarization, human (AID 493032;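 active means average inhibition over triplicate runs above the hit cutoff set in the earlier primary screen, cut at about 25% in these data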;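 further: 0% = enzyme with DMSO and 100% = wells lacking PAFAH1B3 protein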); details: recombinant PAFAH1B3, FP-Rh activity-based probe, at 3.39 µM, stronger effect = higher value
# Sequence of Platelet-activating factor acetylhydrolase IB subunit alpha1 (Homo sapiens) (Q15102 whole entry, looked up): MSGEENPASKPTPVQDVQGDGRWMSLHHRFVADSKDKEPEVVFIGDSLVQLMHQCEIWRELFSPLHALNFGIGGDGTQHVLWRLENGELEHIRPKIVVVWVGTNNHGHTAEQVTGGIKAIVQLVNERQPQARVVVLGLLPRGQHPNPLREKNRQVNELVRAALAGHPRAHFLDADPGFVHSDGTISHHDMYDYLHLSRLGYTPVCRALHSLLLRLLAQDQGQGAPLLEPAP
# [9] = biological target: Nuclear receptor coactivator 3 (Homo sapiens) (UniProt Q9Y6Q9); experiment: SRC3 coactivator transcriptional activity inhibitors, confirmation, cell-based, luminescence, quadruplicate (AID 588792;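 active means mean inhibition over 43.08%, the solvent-only control mean plus 3 SD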;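 further: 0% = DMSO treated cells and 100% = gossypol at 36 µM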); details: HEK293 GAL4-SRC3 luciferase reporter, at 3.6 µM, stronger effect = higher value
# Sequence of Nuclear receptor coactivator 3 (Homo sapiens) (Q9Y6Q9 whole entry, looked up, the tested form may be a part): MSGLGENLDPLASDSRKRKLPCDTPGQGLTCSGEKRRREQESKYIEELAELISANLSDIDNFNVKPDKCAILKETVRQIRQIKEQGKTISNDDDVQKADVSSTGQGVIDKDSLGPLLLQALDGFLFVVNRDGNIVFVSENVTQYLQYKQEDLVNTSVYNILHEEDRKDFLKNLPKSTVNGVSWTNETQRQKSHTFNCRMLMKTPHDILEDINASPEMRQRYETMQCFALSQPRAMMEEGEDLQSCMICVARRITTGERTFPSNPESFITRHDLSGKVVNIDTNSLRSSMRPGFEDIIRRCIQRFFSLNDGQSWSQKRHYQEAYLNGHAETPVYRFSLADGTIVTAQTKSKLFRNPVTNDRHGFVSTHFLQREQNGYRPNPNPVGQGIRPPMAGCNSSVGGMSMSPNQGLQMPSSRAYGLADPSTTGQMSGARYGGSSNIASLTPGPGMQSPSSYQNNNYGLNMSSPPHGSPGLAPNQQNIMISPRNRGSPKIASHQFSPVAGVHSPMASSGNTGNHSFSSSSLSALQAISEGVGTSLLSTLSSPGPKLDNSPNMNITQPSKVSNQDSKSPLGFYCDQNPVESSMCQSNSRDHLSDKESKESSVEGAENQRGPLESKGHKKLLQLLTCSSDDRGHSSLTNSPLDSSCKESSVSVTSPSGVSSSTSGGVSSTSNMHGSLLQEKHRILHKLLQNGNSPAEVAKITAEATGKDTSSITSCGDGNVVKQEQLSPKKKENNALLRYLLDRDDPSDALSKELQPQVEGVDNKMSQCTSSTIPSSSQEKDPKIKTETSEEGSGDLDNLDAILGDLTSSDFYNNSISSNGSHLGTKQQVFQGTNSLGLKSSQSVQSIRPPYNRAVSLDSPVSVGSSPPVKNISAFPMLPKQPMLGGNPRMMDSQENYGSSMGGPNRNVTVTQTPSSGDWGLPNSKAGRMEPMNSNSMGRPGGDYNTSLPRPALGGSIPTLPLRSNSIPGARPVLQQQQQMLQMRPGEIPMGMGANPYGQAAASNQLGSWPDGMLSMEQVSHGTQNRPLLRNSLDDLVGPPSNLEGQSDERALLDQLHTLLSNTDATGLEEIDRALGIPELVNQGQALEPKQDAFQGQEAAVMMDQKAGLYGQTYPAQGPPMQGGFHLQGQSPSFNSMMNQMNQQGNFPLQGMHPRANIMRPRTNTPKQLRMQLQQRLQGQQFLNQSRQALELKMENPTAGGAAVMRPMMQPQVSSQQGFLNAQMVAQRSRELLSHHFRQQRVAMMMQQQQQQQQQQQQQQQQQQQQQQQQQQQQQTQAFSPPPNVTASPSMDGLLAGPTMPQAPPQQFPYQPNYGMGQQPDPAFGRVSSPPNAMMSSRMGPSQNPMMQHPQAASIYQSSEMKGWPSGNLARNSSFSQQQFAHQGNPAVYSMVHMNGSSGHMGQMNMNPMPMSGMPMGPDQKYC
# [10] = system: transactivating tegument protein VP16 (Human herpesvirus 1), Gal4-VP16 luciferase reporter; experiment: VP16 transactivation inhibitors, counter-screen for SRC3 inhibitor project, cell-based, luminescence, high throughput (AID 588794; in the data active means inhibition above about 30%); details: mammalian cells, VP16-driven luciferase reporter luminescence; at 3.6 µM; stronger effect = higher value
# [11] = system: transactivating tegument protein VP16 (Human herpesvirus 1); experiment: VP16 transactivation reporter inhibitors, counter-screen for SRC2 inhibitor project, cell-based, luminescence, single concentration (AID 652007; in the data active means inhibition above about 36%); details: cell-based VP16 transactivation luciferase reporter, at 8.9 µM, stronger effect = higher value
# [12] = biological target: Nuclear receptor coactivator 2 (Homo sapiens) (UniProt Q15596); experiment: SRC2 coactivator transcriptional activity inhibitors, confirmation, cell-based, luminescence, HEK293, triplicate (AID 652008;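 active means mean inhibition above 46.5%, the solvent-only control mean plus 3 SD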;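 further: 0% = DMSO-treated cells and 100% = Gossypol at 36 µM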); details: HEK293 GAL4-SRC2 luciferase reporter, at 8.9 µM, stronger effect = higher value
# [13] = Gal4-VP16 luciferase reporter inhibitors, counter-screen for COUP-TFII antagonist project, cell-based, luminescence, HEK293 (AID 687007; in the data active means inhibition above about 13%); details: at 8.5 µM, stronger effect = higher value
# [14] = biological target: COUP transcription factor 2 (Homo sapiens) (UniProt P24468); experiment: NR2F2 transcriptional activity inhibitors, confirmation, cell-based, luciferase reporter, HEK293, triplicate (AID 687008;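 active means mean inhibition over three repeats above a set limit taken from the earlier primary screen, cut at about 38% in these data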;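 further: 100% = cells given the luciferase reporter alone without the COUP-TF2 vector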); details: HEK293 NGFI-A luciferase reporter, luminescence; at 8.5 µM; stronger effect = higher value
# Sequence of COUP transcription factor 2 (Homo sapiens) (P24468 whole entry, looked up): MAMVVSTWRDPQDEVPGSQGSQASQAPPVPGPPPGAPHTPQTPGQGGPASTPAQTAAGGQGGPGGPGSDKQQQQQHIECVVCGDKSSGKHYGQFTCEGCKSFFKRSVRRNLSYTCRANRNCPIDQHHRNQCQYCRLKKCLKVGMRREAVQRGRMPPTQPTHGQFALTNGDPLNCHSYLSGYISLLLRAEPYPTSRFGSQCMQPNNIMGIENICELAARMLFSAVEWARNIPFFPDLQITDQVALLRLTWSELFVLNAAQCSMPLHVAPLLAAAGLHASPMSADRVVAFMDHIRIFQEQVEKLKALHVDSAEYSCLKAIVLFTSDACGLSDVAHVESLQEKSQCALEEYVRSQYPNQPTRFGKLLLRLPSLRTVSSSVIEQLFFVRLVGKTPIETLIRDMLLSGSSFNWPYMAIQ
# [15] = biological target: Photoreceptor-specific nuclear receptor (Homo sapiens) (UniProt Q9Y5X4); experiment: NR2E3 agonist confirmation in cells, cell-based, luminescence, CHO-S two-hybrid (AID 624378;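 active means average inhibition above a cutoff equal to the mean inhibition of all tested compounds plus one SD, cut at about 70% in these data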;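 further: 0% = DMSO in NR2E3 cells and 100% = DMSO in cells lacking NR2E3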); details: CHO-S mammalian two-hybrid NR2E3-NCOR, luciferase luminescence; at 3.98 µM; stronger effect = higher value
# [16] = GAL4-VP16 reporter modulators, confirmation, counter-screen for NR2E3 agonist project, cell-based, luminescence, CHO-S, high throughput (AID 624379;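 active means mean inhibition above a cutoff equal to the average over all tested compounds plus one standard deviation, cut at about 70% in these data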;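 further: 0% = DMSO with VP16-transfected cells and 100% = DMSO with cells lacking VP16; higher means less reporter light so more repression of VP16 activity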); details: CHO-S GAL4-VP16 luciferase reporter, at 3.98 µM, stronger effect = higher value
# [17] = biological target: (Lyso)-N-acylphosphatidylethanolamine lipase (Mus musculus) (UniProt Q8VD66); experiment: ABHD4 inhibitors, retest, confirmation, biochemical, fluorescence polarization, mouse (AID 720658;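 active means mean inhibition across replicates above the hit cutoff set in the primary screen, cut at about 30% in these data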;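 further: 0% = wild-type ABHD4 with DMSO and 100% = catalytically dead S159A mutant with DMSO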); details: purified mABHD4, FP-Rh probe fluorescence polarization; at 8.92 µM; stronger effect = higher value
# Sequence of (Lyso)-N-acylphosphatidylethanolamine lipase (Mus musculus) (Q8VD66 whole entry, looked up, the tested form may be a part): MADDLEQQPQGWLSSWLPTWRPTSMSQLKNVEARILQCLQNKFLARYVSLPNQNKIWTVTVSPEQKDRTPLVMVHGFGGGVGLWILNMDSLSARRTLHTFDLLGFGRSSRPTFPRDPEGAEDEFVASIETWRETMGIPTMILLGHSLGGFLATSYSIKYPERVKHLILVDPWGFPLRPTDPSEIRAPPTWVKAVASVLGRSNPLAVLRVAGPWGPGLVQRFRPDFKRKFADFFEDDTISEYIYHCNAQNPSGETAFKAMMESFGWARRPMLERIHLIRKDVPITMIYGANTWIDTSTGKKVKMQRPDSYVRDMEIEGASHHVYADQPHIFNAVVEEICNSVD
# [18] = biological target: Oxysterols receptor LXR-beta (Homo sapiens) (UniProt P55055); experiment: LXR agonists, Gal4 luciferase reporter, confirmation, counter-screen for hcDAF-12 agonist project, cell-based, luminescence, HEK293, H. contortus campaign (AID 743027;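 active means mean percent activation of the reporter above a cutoff set as the average over tested compounds plus their standard deviation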); details: HEK293 Gal4-LXR tk-luc reporter, 24 h, at 6.8 µM, stronger effect = higher value, normalized: DMSO 0%, positive control 100%
# Sequence of Oxysterols receptor LXR-beta (Homo sapiens) (P55055 whole entry, looked up, the tested form may be a part): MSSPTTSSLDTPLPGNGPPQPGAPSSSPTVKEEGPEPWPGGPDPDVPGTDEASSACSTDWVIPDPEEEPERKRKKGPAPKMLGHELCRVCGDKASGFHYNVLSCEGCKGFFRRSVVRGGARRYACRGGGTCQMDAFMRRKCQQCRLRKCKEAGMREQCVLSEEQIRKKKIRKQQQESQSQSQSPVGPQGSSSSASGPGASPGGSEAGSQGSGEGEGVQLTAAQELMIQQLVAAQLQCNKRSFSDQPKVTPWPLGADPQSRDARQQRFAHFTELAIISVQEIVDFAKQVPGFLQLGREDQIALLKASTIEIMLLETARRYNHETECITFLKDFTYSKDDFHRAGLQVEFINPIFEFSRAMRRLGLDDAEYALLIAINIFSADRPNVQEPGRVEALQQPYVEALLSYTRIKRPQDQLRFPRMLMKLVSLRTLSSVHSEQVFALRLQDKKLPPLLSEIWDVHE
# [19] = system: Nuclear hormone receptor DAF-12 (Haemonchus contortus); experiment: H. contortus DAF-12 receptor agonists, confirmation, cell-based, luminescence, HEK293, lit1-tk-luc, triplicate (AID 743032;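 active means mean activation across triplicate tests above the threshold derived from the earlier primary screen, cut at about 5.5% in these data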;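 further: 0% = DMSO only wells and 100% = 3 µM Δ7-dafachronic acid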); details: HEK293 hcDAF-12 lit1-tk-luc reporter, at 6.8 µM, stronger effect = higher value, % of Δ7-dafachronic acid response
# [20] = system: DAF-12 nuclear receptor (Heterodera glycines), GAL4-LBD fusion; experiment: H. glycines DAF-12 receptor agonists, confirmation, cell-based, luminescence, HEK293, GAL4-LBD fusion (AID 743050;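 active means mean activation over triplicate wells above the hit cutoff derived from the earlier primary screen, cut at about 11% in these data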;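 further: 0% = DMSO low control and 100% = 2 mM sodium butyrate high control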); details: HEK293 GAL4-hgDAF12 luciferase reporter, agonist mode; at 6.8 µM; stronger effect = higher value; percent of butyrate response
# [21] = biological target: Oxysterols receptor LXR-beta (Homo sapiens) (UniProt P55055); experiment: LXR agonists, Gal4 luciferase reporter, confirmation, counter-screen for hgDAF-12 agonist project, cell-based, luminescence, HEK293, H. glycines campaign (AID 743051;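 active means mean activation of the triplicate above a set limit carried over from the primary screen, none filed active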); details: 24 h, at 6.8 µM, stronger effect = higher value
# [22] = biological target: Protein-arginine deiminase type-4 (Homo sapiens) (UniProt Q9UM07); experiment: human PAD4 inhibitors, confirmation, biochemical, fluorescence polarization (AID 488796;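 active means mean inhibition across replicates above the hit cutoff set by the earlier primary screen, cut at about 15% in these data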;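 further: inhibitors block active-site labeling by the probe so polarization falls; 0% = PAD4 with probe and DMSO and 100% = probe without PAD4 enzyme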); details: recombinant PAD4, RCA probe fluorescence polarization; at 6.36 µM; stronger effect = higher value
# Sequence of Protein-arginine deiminase type-4 (Homo sapiens) (Q9UM07 whole entry, looked up): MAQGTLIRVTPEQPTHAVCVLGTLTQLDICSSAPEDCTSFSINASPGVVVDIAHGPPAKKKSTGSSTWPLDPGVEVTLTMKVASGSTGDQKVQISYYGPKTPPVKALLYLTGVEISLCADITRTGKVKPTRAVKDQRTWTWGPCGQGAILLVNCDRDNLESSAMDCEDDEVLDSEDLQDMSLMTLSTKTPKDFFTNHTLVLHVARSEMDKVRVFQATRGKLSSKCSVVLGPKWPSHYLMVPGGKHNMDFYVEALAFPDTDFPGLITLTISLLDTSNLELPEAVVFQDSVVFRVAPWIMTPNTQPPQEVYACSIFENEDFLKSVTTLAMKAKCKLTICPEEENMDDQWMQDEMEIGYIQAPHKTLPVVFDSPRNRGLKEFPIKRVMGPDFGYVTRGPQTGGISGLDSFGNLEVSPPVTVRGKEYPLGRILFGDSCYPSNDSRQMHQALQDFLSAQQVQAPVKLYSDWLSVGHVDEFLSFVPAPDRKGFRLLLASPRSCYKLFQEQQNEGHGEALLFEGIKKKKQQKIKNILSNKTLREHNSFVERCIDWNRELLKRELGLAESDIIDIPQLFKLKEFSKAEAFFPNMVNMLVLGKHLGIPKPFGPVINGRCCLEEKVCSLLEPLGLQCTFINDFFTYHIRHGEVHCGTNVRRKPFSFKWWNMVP
# [23] = biological target: Platelet-activating factor acetylhydrolase (Homo sapiens) (UniProt Q13093); experiment: pPAFAH (PLA2G7) enzyme inhibitors, confirmation, biochemical, fluorescence polarization, human (AID 463230;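 active means mean inhibition of the triplicate above the hit cutoff set for the earlier primary screen, cut at about 25% in these data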;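 further: 0% = enzyme with DMSO and 100% = wells lacking pPAFAH enzyme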); details: recombinant pPAFAH, FP-Rh probe fluorescence polarization; at 3.39 µM; stronger effect = higher value
# Sequence of Platelet-activating factor acetylhydrolase (Homo sapiens) (Q13093 whole entry, looked up): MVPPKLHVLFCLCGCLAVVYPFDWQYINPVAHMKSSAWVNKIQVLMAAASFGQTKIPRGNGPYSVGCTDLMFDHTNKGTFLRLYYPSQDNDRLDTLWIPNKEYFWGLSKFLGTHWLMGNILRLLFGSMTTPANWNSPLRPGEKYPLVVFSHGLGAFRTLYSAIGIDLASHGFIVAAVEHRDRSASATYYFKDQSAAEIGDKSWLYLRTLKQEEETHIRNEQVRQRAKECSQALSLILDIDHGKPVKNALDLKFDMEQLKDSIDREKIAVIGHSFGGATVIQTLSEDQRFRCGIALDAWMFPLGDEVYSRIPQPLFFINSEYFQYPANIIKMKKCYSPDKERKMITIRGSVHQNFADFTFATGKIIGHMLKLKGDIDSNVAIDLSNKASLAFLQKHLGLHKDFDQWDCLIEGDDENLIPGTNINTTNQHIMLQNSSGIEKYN
# [24] = biological target: Serine protease HTRA1 (Homo sapiens) (UniProt Q92743); experiment: HTRA1 protease inhibitors, retest, confirmation, biochemical, fluorescence polarization (AID 540248;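 active means mean inhibition over three repeats above a set limit taken from the earlier primary screen, cut at about 37% in these data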;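 further: 0% = HTRA1 with DMSO and 100% = wells lacking HTRA1; inhibitors block probe binding so polarization drops and inhibition rises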); details: recombinant HTRA1, FP-rhodamine activity-based probe, at 5.96 µM, stronger effect = higher value
structure (smiles),measurement,setting,value
Oc1ccc(-c2onc3ccc(Cl)cc23)cc1,inhibition,[1],101% (active)
same,inhibition,[2],12.7%
CCOc1ccc(Cn2nnc(C(=O)Nc3ccc(OC)cc3OC)c2N)cc1,activation,[3],16.4%
same,activation,[4],14.5%
same,inhibition,[5],-0.29%
same,inhibition,[6],-0.35%
same,inhibition,[7],-1.47%
CCCC(=O)Nc1c(O)c2ccccc2[nH]c1=O,inhibition,[1],2.78%
same,inhibition,[2],9.27%
CC1(C)Cc2cccc(OCC(=O)N3CCN(c4ccc([N+](=O)[O-])cc4)CC3)c2O1,inhibition,[1],4.72%
same,inhibition,[2],19.7%
Cc1cccc(-n2c(Cc3cc(=O)[nH]c(=O)[nH]3)nnc2SCC(=O)Nc2cccc(C(F)(F)F)c2)c1,inhibition,[1],6.02%
same,inhibition,[2],3.28%
COc1cc(/C=C(\C#N)c2nc3ccccc3[nH]2)ccc1O,inhibition,[1],134% (active)
same,inhibition,[2],21.9%
O=C(/C=C(O)/C=C/c1ccc(O)cc1)/C=C/c1ccc(O)cc1,inhibition,[8],31.6% (active)
COc1ccc(C(=O)Nc2nc(-c3ccc(S(=O)(=O)N4CCOCC4)cc3)cs2)cc1,inhibition,[9],-12.4%
same,inhibition,[10],-5.9%
same,inhibition,[11],16.2%
same,inhibition,[12],21.5%
same,inhibition,[13],-11.1%
same,inhibition,[14],40.2% (active)
Fc1ccc2[nH]c3c(N4CCSCC4)ncnc3c2c1,inhibition,[15],84.4% (active)
same,inhibition,[16],63.2%
same,inhibition,[13],4.31%
same,inhibition,[14],48% (active)
N#C/C(=C\c1ccc(O)c(O)c1)C(=O)NCc1ccccc1,inhibition,[17],30.8% (active)
N#CC1=C(N)Oc2c(sc3ccccc23)C1c1ccco1 (stereo not given),activation,[18],-0.13%
same,activation,[19],1.83%
COc1ccc(N=C(C)c2sc3ccccc3c2O)cc1,activation,[20],18.6% (active)
same,activation,[21],0.76%
Cc1nc2ccc(NC(=O)C(F)(F)F)cc2o1,inhibition,[22],4.72%
Cc1cc(/C=N/Nc2ccc([N+](=O)[O-])cn2)c(C)n1-c1cccc(C(=O)O)c1,inhibition,[23],11.7%
same,inhibition,[24],30.7%
same,inhibition,[17],74.5% (active)
CCc1ccccc1NC(=S)Nc1cc(OC)c(NC(=O)C(C)C)cc1OC,inhibition,[22],1.96%
same,inhibition,[17],-9.17%
CC(=O)Oc1cccc(N2C(=O)CC(Nc3ccc(N4CCOCC4)cc3)C2=O)c1 (stereo not given),inhibition,[22],-1.36%
O=C(CN1CCCCCC1)Nc1ccc(Br)cc1Br,inhibition,[22],3.01%
COc1cccc(NC(=O)C2c3cc(OC)c(OC)cc3C(=O)N(C)C2c2cccnc2)c1 (stereo not given),inhibition,[22],8.92%
